From PubChem BioAssay AID1159580 (chemical genetic matrix, 2015)
About 2,000 (36%) of roughly 5,500 compounds were called active. About 18% were inconclusive and are not listed. Rule as the data show it: active = normalized growth mostly below about 0.91 (no sharp cut-off); inconclusive = no clear call, values can overlap the other calls; inactive = mostly above about 0.92. Some of the results follow.

Assay: chemical genetic growth profiling, strain panel (AID 1159580);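 also: tested at 20 µM; growth read once vehicle control cultures reached saturation at 30 °C; 1 = growth at the plate median or of vehicle wells; lower values mean less growth of the strain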
Conditions: growth OD

Measured: normalized growth

CC1(C)C2CC[C@]3(C)C(C(=O)C=C4[C@H]5C[C@@](C)(C(=O)O)CC[C@]5(C)CC[C@]43C)[C@@]2(C)CC[C@@H]1O (some centres not stated)
inactive: S. cerevisiae deletion strains, locus YJR075W, strain HOC1, active compounds read low 1.05 | S. cerevisiae deletion strains, locus YKL009W, strain mrt4, active compounds read low 0.921 | S. cerevisiae deletion strains, locus YKL068W, active compounds read low 1.02 | S. cerevisiae deletion strains, locus YKL085W, strain MDH1 (second series), active compounds read low 1.02 | S. cerevisiae deletion strains, locus YKL085W, strain MDH1, active compounds read low 1.02 | S. cerevisiae deletion strains, locus YKL160W, strain elf1, active compounds read low 0.95 | S. cerevisiae deletion strains, locus YKL190W, strain CNB1, active compounds read low 1.04 | S. cerevisiae deletion strains, locus YKR001C, strain vps1, active compounds read low 0.996 | S. cerevisiae deletion strains, locus YKR026C, strain gcn3, active compounds read low 1.03 | S. cerevisiae deletion strains, locus YKR091W, strain srl3, active compounds read low 1.01 | S. cerevisiae deletion strains, locus YLL026W, active compounds read low 0.979 | S. cerevisiae deletion strains, locus YLL041C, strain sdh2, active compounds read low 1.01 | S. cerevisiae deletion strains, locus YLR039C, strain RIC1, active compounds read low 1.1 | S. cerevisiae deletion strains, locus YLR058C, strain SHM2, active compounds read low 1.03 | S. cerevisiae deletion strains, locus YLR102C, strain apc9, active compounds read low 1.01 | S. cerevisiae deletion strains, locus YLR113W, strain HOG1, active compounds read low 1.01 | S. cerevisiae deletion strains, locus YLR221C, strain rsa3, active compounds read low 0.917 | S. cerevisiae deletion strains, locus YLR258W, strain gsy2, active compounds read low 0.953 | S. cerevisiae deletion strains, locus YLR262C, strain YPT6, active compounds read low 1.04 | S. cerevisiae deletion strains, locus YLR268W, strain sec22, active compounds read low 0.944 | S. cerevisiae deletion strains, locus YLR330W, strain CHS5, active compounds read low 1.04 | S. cerevisiae deletion strains, locus YLR342W, strain FKS1 (second series), active compounds read low 1.03 | S. cerevisiae deletion strains, locus YLR342W, strain FKS1, active compounds read low 1.01 | S. cerevisiae deletion strains, locus YLR357W, strain rsc2, active compounds read low 1.05 | S. cerevisiae deletion strains, locus YLR370C, strain arc18, active compounds read low 1.01 | S. cerevisiae deletion strains, locus YLR371W, strain rom2, active compounds read low 1 | S. cerevisiae deletion strains, locus YLR384C, strain iki3, active compounds read low 1.02 | S. cerevisiae deletion strains, locus YLR418C, strain cdc73, active compounds read low 1.03 | S. cerevisiae deletion strains, locus YML016C, strain PPZ1, active compounds read low 1.05 | S. cerevisiae deletion strains, locus YML032C, strain rad52, active compounds read low 0.991 | S. cerevisiae deletion strains, locus YML120C, strain ndi1, active compounds read low 0.993 | S. cerevisiae deletion strains, locus YML124C, strain tub3, active compounds read low 1.02 | S. cerevisiae deletion strains, locus YMR058W, strain fet3, active compounds read low 0.984 | S. cerevisiae deletion strains, locus YMR078C, strain ctf18, active compounds read low 1.01 | S. cerevisiae deletion strains, locus YMR125W, strain sto1, active compounds read low 1.02 | S. cerevisiae deletion strains, locus YMR129W, active compounds read low 1.01 | S. cerevisiae deletion strains, locus YMR223W, strain ubp8, active compounds read low 0.994 | S. cerevisiae deletion strains, locus YMR231W, strain pep5, active compounds read low 0.984 | S. cerevisiae deletion strains, locus YMR263W, strain SAP30, active compounds read low 1.03 | S. cerevisiae deletion strains, locus YMR307W, strain GAS1, active compounds read low 1.02 | S. cerevisiae deletion strains, locus YNL067W, strain RPL9B, active compounds read low 0.98 | S. cerevisiae deletion strains, locus YNL128W, strain TEP1, active compounds read low 1.04 | S. cerevisiae deletion strains, locus YNL153C, strain GIM3, active compounds read low 0.982 | S. cerevisiae deletion strains, locus YNL183C, strain NPR1, active compounds read low 0.946 | S. cerevisiae deletion strains, locus YNL209W, strain ssb2, active compounds read low 0.971 | S. cerevisiae deletion strains, locus YNL233W, strain BNI4, active compounds read low 1.03 | S. cerevisiae deletion strains, locus YNL248C, strain rpa49, active compounds read low 0.926 | S. cerevisiae deletion strains, locus YNL250W, strain rad50, active compounds read low 1.01 | S. cerevisiae deletion strains, locus YNL271C, strain bni1, active compounds read low 1.01 | S. cerevisiae deletion strains, locus YNL298W, strain CLA4, active compounds read low 0.965 | S. cerevisiae deletion strains, locus YNL307C, strain MCK1, active compounds read low 1.02 | S. cerevisiae deletion strains, locus YNL322C, strain KRE1 (second series), active compounds read low 1.01 | S. cerevisiae deletion strains, locus YNL322C, strain KRE1, active compounds read low 1.05 | S. cerevisiae deletion strains, locus YNR049C, strain mso1, active compounds read low 1.01 | S. cerevisiae deletion strains, locus YNR052C, strain pop2, active compounds read low 0.999 | S. cerevisiae deletion strains, locus YOL006C, strain TOP1, active compounds read low 1.09 | S. cerevisiae deletion strains, locus YOL012C, strain htz1 1.33 | S. cerevisiae deletion strains, locus YOL147C, strain pex11, active compounds read low 1.02 | S. cerevisiae deletion strains, locus YOR001W, strain rrp6, active compounds read low 1.01 | S. cerevisiae deletion strains, locus YOR061W, strain CKA2, active compounds read low 1.04 | S. cerevisiae deletion strains, locus YOR069W, strain VPS5, active compounds read low 1.04 | S. cerevisiae deletion strains, locus YOR080W, strain dia2, active compounds read low 1.02 | S. cerevisiae deletion strains, locus YOR083W, strain WHI5, active compounds read low 0.915 | S. cerevisiae deletion strains, locus YOR136W, strain idh2, active compounds read low 1.01 | S. cerevisiae deletion strains, locus YOR144C, strain elg1, active compounds read low 1.02 | S. cerevisiae deletion strains, locus YOR184W, strain ser1, active compounds read low 0.898 | S. cerevisiae deletion strains, locus YOR231W, strain MKK1, active compounds read low 1 | S. cerevisiae deletion strains, locus YOR265W, strain rbl2, active compounds read low 0.995 | S. cerevisiae deletion strains, locus YOR290C, strain snf2, active compounds read low 0.944 | S. cerevisiae deletion strains, locus YOR316C, strain cot1, active compounds read low 1.01 | S. cerevisiae deletion strains, locus YPL055C, strain LGE1, active compounds read low 1.05 | S. cerevisiae deletion strains, locus YPL240C, strain hsp82, active compounds read low 0.97 | S. cerevisiae deletion strains, locus YPL241C, strain CIN2, active compounds read low 1.05 | S. cerevisiae deletion strains, locus YPL256C, strain CLN2, active compounds read low 1.03 | S. cerevisiae deletion strains, locus YPR119W, strain clb2, active compounds read low 1.02 | S. cerevisiae deletion strains, locus YPR141C, strain kar3, active compounds read low 1.02 | S. cerevisiae deletion strains, locus YPR163C, strain tif3, active compounds read low 1.02 | S. cerevisiae deletion strains, locus YPR167C, strain met16, active compounds read low 1.02 | S. cerevisiae deletion strains, strain wtn01, active compounds read low 0.976 | S. cerevisiae strains, strain wild type, active compounds read low 1.02
active: S. cerevisiae deletion strains, locus YLL001W, strain dnm1, active compounds read low 0.867 | S. cerevisiae deletion strains, locus YLR027C, strain aat2, active compounds read low 0.899 | S. cerevisiae deletion strains, locus YLR262C, strain YPT6 (second series), active compounds read low 0.702 | S. cerevisiae deletion strains, locus YLR320W, strain mms22, active compounds read low 0.871 | S. cerevisiae deletion strains, locus YMR205C, strain PFK2, active compounds read low 0.843 | S. cerevisiae deletion strains, locus YNL071W, strain lat1, active compounds read low 0.603 | S. cerevisiae deletion strains, locus YOR070C, strain gyp1, active compounds read low 0.905 | S. cerevisiae deletion strains, locus YOR106W, strain vam3, active compounds read low 0.76 | S. cerevisiae deletion strains, locus YOR270C, strain vph1, active compounds read low 0.638 | S. cerevisiae deletion strains, locus YPL051W, strain arl3, active compounds read low 0.892 | S. cerevisiae deletion strains, locus YPL078C, strain atp4, active compounds read low 0.869 | S. cerevisiae deletion strains, locus YPL106C, strain sse1, active compounds read low 1.17 [resistant]
